Screens as filed in PubChem.
HPGD inh – HPGD (human) dehydrogenase inhibition; purified HPGD, NADH fluorescence kinetic, PGE2 substrate; P15428; Potency, µM, actives largely listed as inhibitors; AID 894; 150,000 tested, 4.3% active; active means well fitted inhibition curve with a large enough effect, not every such curve was filed as active; inconclusive means small, poorly fitted or top-dose-only effect, or another doubt; inactive means no such curve, though single readings can be large or run the other way
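NADH formation kinetics: reaction with 30 uM PGE2 and 1 mM NAD+ (final), 20 nM enzyme, Tris-HCl pH 8 with Tween 20, after 15 min compound preincubation at room temperature. Fluorescence change, last versus first of five reads.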
KDM4E inh – JMJD2E (human) inhibition; B2RXH2; JMJD2E catalytic domain, FDH-coupled NADH fluorescence (FDH is formaldehyde dehydrogenase); Potency, µM (doses to about 57.1 µM), most hits filed as inhibitors; 230,000 tested, 1.6% active; active means well fitted inhibition curve with a large enough effect, not every such curve was filed as active; inconclusive means small, poorly fitted or top-dose-only effect, or another doubt; inactive means no such curve, though single readings can be large or run the other way; further: nearly all actives have a fitted effect of over 50% in size
HTT aggregate – inhibitors of mutant huntingtin aggregate formation in PC12 cells. PC12 HttQ103-GFP aggregates, Acumen cytometry, 40 h. Potency, µM (highest dose often 46.1 µM), most hits filed as inhibitors. 220,000 tested, 1.1% active. AID 1688; further: nearly all actives have a fitted effect of over 60% in size
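Steps: seed 1500 PC12 HTTQ103-GFP cells/well; add tebufenozide, 100 nM final; add compound titration; add ATPLite reagent; quantify GFP aggregates by laser scanning cytometry.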
CBFb RUNX1 block – inhibitors of human CBF-beta and RUNX1 interaction | Q01196+Q13951 | AlphaScreen CBFb-His/RUNX1-biotin binding, biochemical | Potency, µM (doses to about 59.8 µM), usual class: inhibitors | 230,000 tested, under 10 active | AID 1477
Target sequence (Q01196 whole entry, looked up): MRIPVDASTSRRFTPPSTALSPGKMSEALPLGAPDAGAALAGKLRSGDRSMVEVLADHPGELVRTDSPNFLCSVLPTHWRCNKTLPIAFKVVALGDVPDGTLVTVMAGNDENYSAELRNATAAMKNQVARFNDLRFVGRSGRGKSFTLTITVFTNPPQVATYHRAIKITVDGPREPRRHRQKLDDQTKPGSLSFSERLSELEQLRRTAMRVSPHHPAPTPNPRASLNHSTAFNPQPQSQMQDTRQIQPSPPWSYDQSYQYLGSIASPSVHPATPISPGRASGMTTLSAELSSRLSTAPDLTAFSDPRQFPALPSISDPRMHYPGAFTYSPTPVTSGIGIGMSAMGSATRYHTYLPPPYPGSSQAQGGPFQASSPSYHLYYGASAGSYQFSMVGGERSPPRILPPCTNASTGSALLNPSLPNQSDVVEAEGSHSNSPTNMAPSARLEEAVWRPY
Target sequence (Q13951 whole entry, looked up): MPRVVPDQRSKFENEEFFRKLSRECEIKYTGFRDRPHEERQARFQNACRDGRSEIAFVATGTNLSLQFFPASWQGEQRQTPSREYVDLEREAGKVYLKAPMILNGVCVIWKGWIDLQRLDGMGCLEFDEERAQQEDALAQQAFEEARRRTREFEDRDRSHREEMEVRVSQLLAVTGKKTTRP
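Read-out: AlphaScreen. Format: His-CBF-beta with biotinylated RUNX1 (30 nM each) preincubated 20 min, compound 15 min, Ni-chelate plus streptavidin beads 90 min; room temperature throughout.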
ALDH1A1 block – ALDH1A1 (human) enzyme inhibition; P00352; Purified ALDH1A1, NADH fluorescence, propionaldehyde substrate; Potency, µM (titrated, usually from 75.3 µM), most hits filed as inhibitors; 220,000 tested, 7.3% active; active means well fitted inhibition curve with a large enough effect, not every such curve was filed as active; inconclusive means small, poorly fitted or top-dose-only effect, or another doubt; inactive means no such curve, though single readings can be large or run the other way
HTT ATP protect – cytoprotection in Huntington HTT-Q103 PC12 cell model | PC12 HTT-Q103 induced, cytoprotection, ATP luminescence, 40 h | Potency, µM (top dose mostly 56.4 µM), hits mostly activators | 230,000 tested, 0.14% active; further: nearly all actives have a fitted effect of over 45% in size
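Compounds added alongside 100 nM tebufenozide, which induces toxic Q103 huntingtin exon 1-GFP in stable PC12 cells; surviving cells quantified by luminescent ATP measurement. Medium: phenol red-free DMEM, 5% equine and 5% calf serum.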
Hits are given with their value; - = inactive; ? = inconclusive; . = no result given; ! = not confirmed by another sample; [ ] = remark or other dose. A selection: hits, their analogues and other compounds. The true share with any hit is near 9.8%. Unless noted, the call rests on the fitted dose curve; in most records, active means well fitted curve in the direction sought with a large enough effect; inconclusive means small, poorly fitted or top-dose-only effect, or another doubt; inactive means no such curve, though single readings can be large; an effect the other way counts as inactive or inconclusive.

SMILES	HPGD inh	KDM4E inh	HTT aggregate	CBFb RUNX1 block	ALDH1A1 block	HTT ATP protect
CN(C)CCCN1C(=O)C(=O)/C(=C(/O)c2ccc(S(=O)(=O)N(C)C)cc2)C1c1ccncc1 (stereo not drawn)	-	.	.	.	25.1µM	.
COC(=O)[C@H](Cc1ccccc1)NC(=O)[C@H]1C[C@@H]1[C@H](NC(=O)OCc1ccccc1)c1ccccc1	-	-	.	.	-	-
O=C(CC(=O)c1ccccc1O)c1ccc(F)cc1	18µM	-	?	-	-	-[10 µM]
C/C1=C2N=C(/C=C3N=C(/C(C)=C4\[N-]C(C)(C5N=C1C(C)(CCC(=O)NCC(C)OP(=O)([O-])O[C@H]1C(O)C(n6cnc7cc(C)c(C)cc76)O[C@@H]1CO)C5CC(N)=O)C(C)(CC(N)=O)C4CCC(N)=O)C(C)(CC(N)=O)C\3CCC(N)=O)C(C)(C)C/2CCC(N)=O.[CH2-]C1OC(n2cnc3c(N)ncnc32)C(O)C1O.[Co] (stereo partly drawn)	-	14µM	-	-	-	-
COc1cc(C(=O)NC(=S)Nc2ccc([N+](=O)[O-])cc2C)cc(OC)c1OC	-	-	-	-	12.6µM	-[10 µM]
CCC(=O)N1CCc2cc(S(=O)(=O)CCC(=O)Nc3ccc(CC)cc3)ccc21	-	-	-	-	-	-[10 µM]
NC[C@@H]1O[C@H](C23CC4CC(CC(C4)C2)C3)Cc2c1ccc(O)c2O	?	22.4µM	-[9.22 µM]	-	?	-
C=C1CCC(O)C/C1=C\C=C1/CCCC2(C)C1CCC2C(C)/C=C/C(C)C(C)C (stereo not drawn)	-	-	.	-	-	-[1.9 µM]
O=[N+]([O-])c1cc(-c2nnc(Nc3ccc(O)cc3)c3ccccc23)ccc1N1CCOCC1	-	-	?	-	?	-[10 µM]
Cc1cccn2c1nc(=S)n2C(=O)c1ccco1	?	-	?	-	-	.
O=C(NC1=NCCS1)c1ccc2c(c1)C(=O)N(Cc1ccco1)C2=O	-	-	-	-	16µM	-
CO/N=C/c1ccc(N2CCOCC2)c([N+](=O)[O-])c1	.	-	-	-	?	-[10 µM]
CSc1ccc(C(=S)N2CCN(C(c3ccccc3)c3ccccc3)CC2)cc1	14µM	-	-	-	2.4µM	-
COn1c(SC2CCCCC2)nc2ccccc2c1=O	32µM	-	-	-	32µM	-
COc1ccc(-n2nc3c(c2NC(=O)c2c(F)cccc2Cl)CS(=O)C3)cc1 (stereo not drawn)	-	-	-	-	-	-
Cc1ccc(C(=O)Nc2cccc(-c3cnc4ccccc4n3)c2)cc1	-	-	-	-	-	-
Cc1oc2ccc(O)c(CN3CCOCC3)c2c1C(C)O (stereo not drawn)	-	-	-	-	7.1µM	-[1.9 µM]
CC(C)OC(=O)[C@@H]1CC[C@H](C)[C@@H](CCCC=O)O1	-	-	.	-	-	.
O=C(CCc1ccc(S(=O)(=O)N2CCOCC2)cc1)N/N=C/c1ccc(F)cc1F	.	-	-	-	-	-
NC(C(=O)NC1C(=O)N2C(C(=O)O)=C(Cl)CSC12)c1ccccc1 (stereo not drawn)	?	?	.	?	16µM	-
O=C(O)c1ccccc1	-	.	.	-	-	-
COc1ccc(-c2ccc(=O)n(CC(=O)NC3CCc4ccccc43)n2)cc1OC (stereo not drawn)	.	-	-[9.22 µM]	-	-	-[10 µM]
COc1ccc2[nH]cc(CCNc3ncnc4ccc(-c5ccoc5)cc34)c2c1	.	.	.	.	-	-
C=CC1=C(C)/C(=C/c2[nH]c(Cc3[nH]c(/C=C4\NC(=O)C(C)=C4C=C)c(C)c3CCC(=O)O)c(CCC(=O)O)c2C)NC1=O	-	?	.	.	?	.
N#C/C(=N\O)c1nc(-c2ccccc2)cs1	-	-	8.9µM!	-	-	-
SMILES	HPGD inh	KDM4E inh	HTT aggregate	CBFb RUNX1 block	ALDH1A1 block	HTT ATP protect
Cc1cccc(-n2c(C)n[nH]c2=S)c1	-	-	-	-	-	3.5µM
O=C(Nc1ccc(S(=O)(=O)N2CCc3ccccc32)cc1)c1ccco1	-	-	?	-	25.1µM	-[10 µM]
COc1ccccc1CNc1ccc(C(=O)O)cc1	-	-	-[9.22 µM]	-	-	-
CN(C)C/C(Cl)=C(\Cl)c1ccccc1	-	-	-	-	7.1µM	-
Cc1ccc(S(=O)(=O)N2CCN(CC(=O)N/N=C\c3cccnc3)CC2)cc1	-	-	-	-	-	-[10 µM]
CC(=O)Nc1nonc1-c1nc2ccccc2n1CC1CC1	-	?	7.08µM	-	?	-
CCN(CC)Cc1c(O)ccc2c(=O)c(-c3ccc4c(c3)OCCO4)coc12	?	?	11µM	-	?	-[10 µM]
